Results as given in the supplement of paper PMC10498489.
Screen size: about 2,300 compounds; about 330 (14%) showed activity. These entries were drawn from the full list. Values without a mark were called inactive.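 The calls were made as follows: active = median modified Z-score above 1.96; inactive = 1.96 or below.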

These compounds were tested on HepG2 Srxn1-GFP reporter cells (+30 nM CDDO-Me) (assay: Srxn1-GFP intensity median modified Z-score relative to plate median; higher = stronger NRF2 / oxidative stress reporter activation, active = hit call of the paper). Details: 10 µM; exposure time: 24h.
How it was run: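 In 96-well plates holding 20,000 HepG2 Srxn1-GFP BAC reporter cells per well, compound at 10 μM and an NRF2 activator at 30 nM were added together for 24 h, with DMSO at ≤0.1%, across three replicate plates. After fixation in formaldehyde and Hoechst staining, confocal images were analysed cell by cell for cytoplasmic GFP, and images containing under 100 cells were excluded. Values are replicate medians of the per-plate modified Z-score of GFP intensity, scaled by 1.4826 × median absolute deviation.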

Row | SMILES | Srxn1-GFP intensity median modified Z-score
1 | CN(C)C1C(=O)C(C(N)=O)C(=O)[C@@]2(O)C(=O)C3C(=O)c4c(O)cccc4[C@@](C)(O)[C@H]3[C@H](O)[C@@H]12 (stereo partly drawn) [euspeclibcmpd225] | -0.444
2 | CC(=O)O[C@@H]1CC[C@]2(C)C3CC[C@]4(C)C(=O)CCC4C3CC[C@H]2C1 (stereo partly drawn) [euspeclibcmpd1810] | 0.269
3 | Cc1nc(=O)c(C[n+]2csc(CCO)c2C)c[nH]1 [euspeclibcmpd1800] | 0.155
4 | CCCCCC1C(=O)O[C@H](C)C(NC(=O)c2cccc(NC=O)c2O)C(=O)O[C@@H](C)[C@@H]1OC(=O)CC(C)C (stereo partly drawn) [euspeclibcmpd1446] | 39.4 (active)
5 | C[C@]12C=CC(=O)CC1=CCC1C2CC[C@]2(C)C(=O)CCC12 (stereo partly drawn) [euspeclibcmpd1581] | -0.0301
6 | N#CC(=Cc1ccc(O)cc1)C(=O)O [euspeclibcmpd1768] | -0.146
7 | CC[C@H](c1cccc(O)c1)[C@@H](C)CN(C)C [euspeclibcmpd2238] | -0.41
8 | O=C1C(Cl)=C(Cl)C(=O)C(Cl)=C1Cl [euspeclibcmpd1739] | 25.8 (active)
9 | C=CCN=C=S [euspeclibcmpd920] | 0.0414
10 | Cc1ccc(/N=C/N(C)/C=N/c2ccc(C)cc2C)c(C)c1 [euspeclibcmpd739] | 0.115
11 | CC1=C2CCC3C(CC[C@]4(C)C(=O)CCC34)[C@@]2(C)CCC1=O (stereo partly drawn) [euspeclibcmpd1163] | -0.15
12 | CN[C@@H]1[C@@H](O)C(OC2[C@@H](N)C[C@@H](N)[C@H](O[C@H]3O[C@H](C(C)O)[C@@H](O)[C@H](O)[C@H]3N)[C@H]2O)OC[C@]1(C)O (stereo partly drawn) [euspeclibcmpd1437] | -0.354
13 | CN1CCc2cc3c(cc2C1O)OCO3 (stereo not drawn) [euspeclibcmpd1021] | 0.455
14 | COc1ccc2c(c1OC)C(=O)O[C@@H]2[C@H]1c2cc3c(cc2CCN1C)OCO3 [euspeclibcmpd2270] | 0.619
15 | COc1cc([C@@H]2c3cc4c(cc3[C@H](O)[C@H]3COC(=O)C23)OCO4)cc(OC)c1OC (stereo partly drawn) [euspeclibcmpd2060] | 27.1 (active)
16 | COc1cc([C@@H]2c3cc4c(cc3[C@H](OC(C)=O)[C@H]3COC(=O)C23)OCO4)cc(OC)c1OC (stereo partly drawn) [euspeclibcmpd2106] | 13.1 (active)
17 | COc1cc([C@@H]2c3cc4c(cc3[C@H](O)[C@H]3COC(=O)C23)OCO4)cc(OC)c1OC (stereo partly drawn) [euspeclibcmpd2203] | 11.5 (active)
18 | NCc1cccnc1 [euspeclibcmpd1239] | -0.224
19 | CC(C)[N+](C)(CCC(C(N)=O)(c1ccccc1)c1ccccc1)C(C)C [euspeclibcmpd164] | 0.396
20 | CC(C)c1cccc(C(C)C)c1O [euspeclibcmpd699] | -0.02
21 | C[C@]12CCC(=O)CC1=CC=C1C2CC[C@@]2(C)C1CC[C@@]2(O)CCC(=O)O (stereo partly drawn) [euspeclibcmpd2339] | -0.283
22 | CCC(C(=O)[C@H](C)[C@@H](O)[C@H](C)[C@@H]1O[C@@H]([C@@H](CC)C(=O)O)CC[C@@H]1C)[C@H]1OC2(C=C[C@@H](O)[C@]3(CC[C@@](C)([C@H]4CC[C@](O)(CC)[C@H](C)O4)O3)O2)[C@H](C)C[C@@H]1C (stereo partly drawn) [euspeclibcmpd2084] | 6.06 (active)

Row | SMILES | Srxn1-GFP intensity median modified Z-score
23 | CC(C)(C)NCC(O)c1cc(Cl)c(N)c(Cl)c1 (stereo not drawn) [euspeclibcmpd1154] | -0.331
24 | CCC(N)C(O)c1ccc(O)c(O)c1 (stereo not drawn) [euspeclibcmpd646] | -0.33
25 | CN1CC(CNC(=O)OCc2ccccc2)C[C@H]2c3cccc4c3c(cn4C)CC21 (stereo partly drawn) [euspeclibcmpd1151] | -0.466
26 | COc1cc2c(c(OC)c1OC)-c1ccc(=O)c(O)cc1C(NC(C)=O)CC2 (stereo not drawn) [euspeclibcmpd2248] | -0.142
27 | COc1cc2c(c(OC)c1OC)-c1ccc(OC)c(=O)cc1[C@@H](NC(C)=O)CC2 [euspeclibcmpd73] | 13.3 (active)
28 | CNC(=O)Oc1ccc2c(c1)[C@]1(C)CCN(C)[C@@H]1N2C [euspeclibcmpd611] | 0.455
29 | C[C@H]1C[C@@H](O)[C@]2(O)[C@@]13CC(=O)OC[C@@]2(C)[C@](C)(O)C(=O)C3 [euspeclibcmpd1475] | 0.639
30 | COc1ccc(CN2CCNCC2)c(OC)c1OC [euspeclibcmpd1198] | 0.677
31 | CCOC(=O)c1cncn1[C@H](C)c1ccccc1 [euspeclibcmpd826] | -0.145
32 | O=C(O)C1[O][Sb]2[O]C(=O)C([O]2)C(C(=O)O)[O][Sb]2[O]C(=O)C1[O]2 (stereo not drawn) [euspeclibcmpd2437] | 3.34 (active)
33 | CC(=O)OC1CN2CCC1CC2 (stereo not drawn) [euspeclibcmpd385] | -0.0983
34 | O=[N+]([O-])C(Br)(CO)CO [euspeclibcmpd2257] | 6.25 (active)
35 | COc1ccc(C(=O)O)cc1OC [euspeclibcmpd2003] | -0.455
36 | C[C@]12CC[C@H](O)CC1=CCC1C2CC[C@]2(C)C(=O)CC[C@@H]12 (stereo partly drawn) [euspeclibcmpd1201] | -0.236
37 | OCC(O)[C@H]1O[C@@H]2O[C@H](C(Cl)(Cl)Cl)O[C@@H]2[C@H]1O (stereo partly drawn) [euspeclibcmpd1184] | 0.0668
38 | O=C(NC(=O)c1c(F)cccc1F)Nc1cc(Cl)c(OC(F)(F)C(F)C(F)(F)F)cc1Cl (stereo not drawn) [euspeclibcmpd1213] | 13.1 (active)
39 | CCC1(CC)C(=O)NC(=S)NC1=O | 1.23
40 | O=C1C=CC(=O)c2c(O)cccc21 [euspeclibcmpd1492] | 0.761
41 | CC1=CC(=O)c2c(O)cccc2C1=O [euspeclibcmpd1444] | 67.7 (active)
42 | CC1(C)C2CC(=O)[C@]3(C)C(CC[C@@]4(C)[C@H](c5ccoc5)OC(=O)C5O[C@]543)[C@@]2(C)C(=O)C[C@H]1O (stereo partly drawn) [euspeclibcmpd1592] | -0.255
43 | N#Cc1[nH]n(-c2c(Cl)cc(C(F)(F)F)cc2Cl)c(=N)c1[S+]([O-])C(F)(F)F (stereo not drawn) [euspeclibcmpd821] | -0.323
